Experimental data reported in PubChem BioAssay.
“And” between values parts separate entries of the source, which are not always exact repeats. Identical values can stand only once. The source made the active and inactive calls. Unless noted, the rule behind the calls is not given here.

Key:
[1] = test system: XIP peptide (Xip251-270) binding; test: small-molecule binders of XIP peptide, primary screen, biochemical, small-molecule microarray, fluorescence 635/667 nm, 0.1 µg/mL protein (AID 1182); details: fluorescent protein binding, 635 nm, higher = more signal, called active from +8 up or from −8 down
XIP peptide (Xip251-270) = test: small-molecule binders of XIP peptide, primary screen, biochemical, small-molecule microarray, fluorescence 635/667 nm, 0.5 µg/mL protein (AID 1183); details: small-molecule microarray binding, fluorescence 635 nm; higher = more signal
[2] = Plasmodium falciparum growth inhibition, primary screen, strain 3D7, DAPI fluorescence, 100 nL (AID 1184);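 note: parasites grown inside human red blood cells in medium with human serum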; details: P. falciparum 3D7 growth, 3 d, higher = more signal
[3] = biological target: Homeobox protein Hox-A13 (Mus musculus) (UniProt Q62424); test: inhibitors of HoxA13-DNA binding, primary screen, biochemical, fluorescence polarization, labeled oligonucleotide (AID 1185); details: 15 min, higher = more signal, called active from +8 up or from −8 down
Sequence of Homeobox protein Hox-A13 (Mus musculus) (Q62424 whole entry, looked up): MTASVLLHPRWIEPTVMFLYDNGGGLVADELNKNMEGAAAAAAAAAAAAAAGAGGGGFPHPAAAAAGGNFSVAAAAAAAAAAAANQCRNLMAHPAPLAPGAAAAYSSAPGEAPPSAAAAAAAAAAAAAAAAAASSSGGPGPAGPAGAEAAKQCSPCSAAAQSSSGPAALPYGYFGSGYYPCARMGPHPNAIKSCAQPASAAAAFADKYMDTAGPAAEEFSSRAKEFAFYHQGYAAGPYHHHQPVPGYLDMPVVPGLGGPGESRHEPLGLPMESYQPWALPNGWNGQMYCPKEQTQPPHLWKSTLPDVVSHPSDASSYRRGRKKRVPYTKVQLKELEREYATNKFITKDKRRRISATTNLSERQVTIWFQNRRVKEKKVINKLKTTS

[4] = inhibitors of hydroxyurea-induced Chk1 phosphorylation, primary screen, imaging, HeLa, phospho-Chk1 antibody, percent positive cells (AID 1186); details: hydroxyurea-induced phospho-Chk1 immunofluorescence imaging, higher = more signal
[5] = inhibitors of hydroxyurea-induced Chk1 phosphorylation, primary screen, imaging, HeLa, phospho-Chk1 nuclear intensity (AID 1187); details: hydroxyurea-induced phospho-Chk1 immunofluorescence imaging, higher = more signal

SMILES | composite z-score [1] | composite z-score (XIP peptide (Xip251-270)) | z-score [2] | z-score [3] | z-score [4] | z-score [5]
C=CCN(CCCC)C(=O)C(c1cccs1)N(C(=O)/C=C\C(=O)O)c1c(Cl)cccc1CO (centres undefined) | -1.2 (inactive) and -0.551 (inactive) | -1.64 and 0.45 | -0.486 and -0.375 | 0.477 (inactive) and -0.33 (inactive) | 0.0771 (inactive) and -0.132 (inactive) | 0.677 (inactive) and -0.0581 (inactive)
C=C[C@H](OC)[C@@H](O)c1ccc(OCCO)cc1 | 0.632 (inactive) and -0.235 (inactive) | -1.15 and -0.537 | 0.0026 and 0.809 | -0.791 (inactive) and -0.187 (inactive) | 0.228 (inactive) and 0.524 (inactive) | 0.0287 (inactive) and 0.865 (inactive)
C=CCN(CCCC)C(=O)C(c1cccs1)N(CCOCCO)C(=O)/C=C\C(=O)O (centres undefined) | 0.455 (inactive) and 0.476 (inactive) | -0.836 and -0.765 | 0.329 and -0.0611 | 0.578 (inactive) and 0.724 (inactive) | -0.36 (inactive) and 0.442 (inactive) | 0.132 (inactive) and 1.47 (inactive)
C=CCN(C(=O)C(c1cccs1)N(C(=O)/C=C\C(=O)O)c1ccc(CCO)cc1)c1ccc(OC)cc1 (centres undefined) | -0.104 (inactive) and -0.169 (inactive) | -0.0376 and -1.95 | -0.142 and -0.395 | -0.698 (inactive) and -0.535 (inactive) | -0.157 (inactive) and 0.581 (inactive) | 0.686 (inactive) and 0.548 (inactive)
C[N+](C)(C)CCCCNC(=O)[C@H]1C[C@H]2C(=O)N[C@@H](CCCC[N+](C)(C)C)C(=O)N2[C@H]1c1ccc(O)cc1 | 1.52 (inactive) and 1.25 (inactive) | 0.761 and 0.892 | 0.952 and -1.12 | -0.497 (inactive) and 1.22 (inactive) | 0.487 (inactive) and -0.868 (inactive) | 0.605 (inactive) and -0.687 (inactive)
C=CCN(C(=O)C1N(c2c(Cl)cccc2CO)C(=O)C2C(C(=O)O)C3C=CC21O3)c1ccc(OC)cc1 (centres undefined) | -0.241 (inactive) and -0.23 (inactive) | 0.74 and 0.312 | -0.927 and 0.408 | -1.96 (inactive) and 0.908 (inactive) | -0.6 (inactive) and -1.27 (inactive) | 0.0631 (inactive) and -0.682 (inactive)
C=C[C@@H](C)[C@@H](O)c1ccc(O)c2ccccc12 | 0.238 (inactive) and 0.467 (inactive) | -0.54 and -0.684 | 1.31 and -0.772 | -3.43 (inactive) and -4.33 (inactive) | 0.789 (inactive) and 0.536 (inactive) | 1.17 (inactive) and 0.193 (inactive)
C=CCN(CCCCC)C(=O)C(c1cccs1)N(CCOCCO)C(=O)/C=C\C(=O)O (centres undefined) | -0.44 (inactive) and -0.841 (inactive) | -0.265 and -0.343 | -0.102 and -0.0618 | -0.478 (inactive) and -0.603 (inactive) | -0.0506 (inactive) and -0.514 (inactive) | 0.425 (inactive) and 0.965 (inactive)
C=CCN(CCCCC)C(=O)C1N(C(C)(C)CO)C(=O)C2C(C(=O)O)C3C=CC21O3 (centres undefined) | -0.53 (inactive) and -1 (inactive) | -0.417 and -1.97 | -0.0999 and 0.86 | -0.598 (inactive) and 0.0686 (inactive) | 0.0341 (inactive) and -0.15 (inactive) | 0.436 (inactive) and 0.287 (inactive)
C=CCN(C(=O)C1N(CCOCCO)C(=O)C2C(C(=O)O)C3C=CC21O3)c1ccc(OC)cc1 (centres undefined) | -0.675 (inactive) and -0.315 (inactive) | 0.138 and 0.24 | 0.301 and -0.0133 | -1.06 (inactive) and -0.636 (inactive) | 0.0962 (inactive) and 0.399 (inactive) | -0.087 (inactive) and 0.191 (inactive)
CCOC(=O)C[C@H]1[C@H](OC(=O)c2ccccc2-c2ccccc2)[C@@H](NC(=O)c2ccccc2)c2cc(OCCCO)ccc2N1C(=O)c1ccc2ccccc2n1 | -0.196 (inactive) and 0.367 (inactive) | -0.0343 and 0.393 | -0.345 and 0.0894 | -3.24 (inactive) and -1.56 (inactive) | 0.105 (inactive) and -0.0471 (inactive) | 0.118 (inactive) and -0.0805 (inactive)
CCOC(=O)[C@@H]1CC2O[C@]23C[C@@H]1C(=O)N1CCC[C@@H]1[C@H]3O[Si](C)(C)C(C)(C)C (some centres undefined) | -0.86 (inactive) and -0.342 (inactive) | -0.791 and 0.0241 | -0.662 and 1.63 | -4.09 (inactive) and -1.56 (inactive) | 0.271 (inactive) and 0.387 (inactive) | 0.288 (inactive) and 0.549 (inactive)
C=C[C@H](C)[C@@H](O)c1ccc(OCCO)cc1 | -0.301 (inactive) and -0.375 (inactive) | 0.112 and 0.861 | 0.394 and 0.709 | -1.51 (inactive) and -0.976 (inactive) | 0.845 (inactive) and -1.4 (inactive) | 0.121 (inactive) and -0.859 (inactive)
COC(=O)[C@@]1(Cc2ccc(F)cc2)[C@H]2c3cc(C(=O)N4CCCC4)n(Cc4c(CO)[nH]cc(C)c4=O)c3C[C@H]2CN1C(=O)c1ccccc1 | 1.1 (inactive) and 0.516 (inactive) | -0.307 and 0.761 | -1.4 and -1.6 | -5.99 (inactive) and -5.23 (inactive) | 0.113 (inactive) and 0.998 (inactive) | 0.0243 (inactive) and 0.533 (inactive)
CCCCCN1CC=CC23O[C@@H]4C=CCCOC(=O)C4[C@H]2C(=O)N(C(C)CO)[C@@H]3C1=O (some centres undefined) | 0.79 (inactive) and 0.201 (inactive) | 0.675 and 0.445 | -0.165 and -0.358 | -5.44 (inactive) and -4.65 (inactive) | -0.605 (inactive) and 0.667 (inactive) | 0.0018 (inactive) and 0.28 (inactive)
C[N+](C)(C)CCCCCCNC(=O)[C@H]1C[C@H]2C(=O)N[C@@H](CCCC[N+](C)(C)C)C(=O)N2[C@H]1c1cccc(OCCO)c1 | 0.421 (inactive) and 1.17 (inactive) | 0.691 and 0.903 | 0.11 and 0.17 | -2.01 (inactive) and -2.31 (inactive) | 0.247 (inactive) and 0.199 (inactive) | 0.316 (inactive) and -0.109 (inactive)
C=CCN(CCCC)C(=O)C1N(CCOCCO)C(=O)C2C(C(=O)O)C3C=CC21O3 (centres undefined) | 0.175 (inactive) and 0.306 (inactive) | 1.07 and -0.932 | 0.172 and 0.134 | -1.14 (inactive) and -0.529 (inactive) | -0.24 (inactive) and 0.924 (inactive) | -0.299 (inactive) and 0.869 (inactive)
C=C[C@H](OC)[C@@H](O)c1ccc(O)c(F)c1 | 0.406 (inactive) and -0.397 (inactive) | 0.563 and 0.0248 | 1.66 and 0.778 | 0.0518 (inactive) and 0.0165 (inactive) | -0.0834 (inactive) and -0.834 (inactive) | -0.132 (inactive) and -0.265 (inactive)
C=CCN(CCCC)C(=O)C1N(c2ccc(CCO)cc2)C(=O)C2C(C(=O)O)C3C=CC21O3 (centres undefined) | -1.72 (inactive) and -1.1 (inactive) | 0.261 and -0.728 | 0.224 and -1.45 | -1.03 (inactive) and -0.448 (inactive) | 0.147 (inactive) and -0.608 (inactive) | -0.173 (inactive) and -0.502 (inactive)
C=CCN(CCCCC)C(=O)C1N(c2c(Cl)cccc2CO)C(=O)C2C(C(=O)O)C3C=CC21O3 (centres undefined) | -0.421 (inactive) and -0.228 (inactive) | -0.416 and -1.42 | -1.2 and -1.04 | -2.42 (inactive) and -0.615 (inactive) | -0.672 (inactive) and 0.433 (inactive) | -0.669 (inactive) and 0.367 (inactive)
C=CCN(Cc1ccccc1)C(=O)C(c1cccs1)N(C(=O)/C=C\C(=O)O)c1c(Cl)cccc1CO (centres undefined) | -0.422 (inactive) and -0.522 (inactive) | -0.367 and -1.55 | -0.82 and -0.106 | 1.14 (inactive) and 0.425 (inactive) | -0.347 (inactive) and 0.628 (inactive) | 0.0032 (inactive) and 0.521 (inactive)
C=CCN(Cc1ccccc1)C(=O)C1N(c2c(Cl)cccc2CO)C(=O)C2C(C(=O)O)C3C=CC21O3 (centres undefined) | 0.297 (inactive) and -0.407 (inactive) | -2.24 and -0.403 | -0.0029 and -1.42 | 0.428 (inactive) and -1.12 (inactive) | -0.544 (inactive) and -0.696 (inactive) | -0.649 (inactive) and -0.167 (inactive)
C=CCN(CCCCC)C(=O)C1N(CCOCCO)C(=O)C2C(C(=O)O)C3C=CC21O3 (centres undefined) | 0.901 (inactive) and -0.15 (inactive) | 0.571 and -1.58 | 0.234 and 0.841 | -1.09 (inactive) and -0.752 (inactive) | 0.0583 (inactive) and 0.485 (inactive) | 0.233 (inactive) and -0.0615 (inactive)
CC(CO)N1C(=O)[C@@H]2C3C(=O)OCCC=C[C@H]3OC23C=CCN(c2ccc(Cl)cc2)C(=O)[C@@H]13 (some centres undefined) | 0.291 (inactive) and 0.137 (inactive) | -0.784 and 0.213 | -0.764 and -0.187 | -3.34 (inactive) and -6.16 (inactive) | 0.537 (inactive) and -0.0281 (inactive) | 0.654 (inactive) and 0.0058 (inactive)
